Source: PubChem (National Center for Advancing Translational Sciences (NCATS))
KB-3-1 tox: kills parental KB-3-1 adenocarcinoma cells; actives 1.4% (n = 400,000); KB-3-1 viability, CellTiter-Glo ATP luminescence, 72 h; Potency, µM (series often up to 46.1 µM), most hits filed as cytotoxic; note: % is set by controls: 0 for no effect and ±100 for the full control effect; nearly all actives have a fitted effect of over 60% in size
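Parental KB-3-1 adenocarcinoma cells in phenol-red-free DMEM with 10% FBS were pin-treated with compounds at several concentrations, incubated 72 h at 37 °C, and viability read by CellTiter-Glo luminescence; concentration-effect curves were fitted after normalization.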
ELG1 repair inh: blocks ELG1-dependent DNA repair in HEK293T cells; actives 2.3% (n = 330,000); Potency, µM (titrated, usually from 46.1 µM), for the others: top-dose activity change, negative = inhibition, hits mostly inhibitors; AID 504467; HEK293T ELG1-luciferase reporter, luminescence, 16 h; DNA damage induced by 5-fluorouridine; note: % is set by controls: 0 for no effect and ±100 for the full control effect; nearly all actives have a fitted effect of over 55% in size
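HEK293T cells expressing luciferase-tagged ELG1 (2,000/well) received 5-Fluorouridine plus compound or DMSO for 16 hr at 37 °C. Luciferase was read by ONE-Glo luminescence after 30 min at room temperature.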
MCF10A rereplic: inducers of DNA re-replication in MCF 10A breast cells; actives 2.9% (n = 350,000); Potency, µM (highest dose often 46.1 µM), for inactives: at the highest dose activity, positive = re-replication, most hits filed as activators; MCF 10A DNA re-replication, Hoechst nuclear intensity, 48 h; note: % of control where 0% means no effect; nearly all actives have a fitted effect of over 50% in size
KB-V1 MDR tox: kills drug-selected multidrug resistant KB-V1 cells | KB-V1 MDR cells viability, CellTiter-Glo, 72 h | Potency, µM (series often up to 46.1 µM), usual class: cytotoxic | actives 3.4% (n = 400,000) | AID 1347076; note: % is set by controls: 0 for no effect and ±100 for the full control effect; nearly all actives have a fitted effect of over 60% in size
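Luminescent ATP read-out (CellTiter-Glo, 10 min) measures survival of drug-selected KB-V1 MDR cells after 72 h, 37 degrees C compound exposure. Medium: phenol-red-free DMEM, 10% FBS. Values from fitted concentration-response curves.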
SW480 rerep: inducers of DNA re-replication in SW480 colon cancer cells; SW480 DNA re-replication, Hoechst DNA content imaging, 48 h; actives 1.8% (n = 340,000); Potency, µM (top dose mostly 46.1 µM), without a hit: at the highest dose re-replication activation, hits mostly activators; AID 624297; note: % of control where 0% means no effect; nearly all actives have a fitted effect of over 55% in size
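First, 250 cells per well were seeded. Next, compound or vehicle (23 nL) was pinned in, plates sat 48 hr at 37 C. Finally Hoechst was added for 40 min before fluorescence scanning.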
Numbers without * were called inactive; i = inactive; ? = inconclusive; nt = no result given. Sampled rows, rich in hits. Any-hit rate of the full collection: about 8.1%. Calls come from the whole dose curve; as a rule, active = well fitted curve in the direction sought with a large enough effect; inconclusive = small, poorly fitted or top-dose-only effect, or another doubt; inactive = no such curve, though single readings can be large; an effect the other way counts as inactive or inconclusive. Potency is the fitted concentration of half-maximal effect.

SMILES	KB-3-1 tox	ELG1 repair inh	MCF10A rereplic	KB-V1 MDR tox	SW480 rerep
CCOc1ccc(NC(=O)c2ccc(-c3csc(C)n3)cc2)cc1	i	?	5.1%	i	-2.9%
COCCNC(=O)c1onc(CSc2ccccc2F)c1C(=O)O	i	0.7%	-10.3%	i	-2.6%
CSc1ccc(CN(C)Cc2nc3ccccc3c(=O)[nH]2)cc1	i	?	-2.7%	20.6µM*	-2.7%
COc1ccc(CCNC(=O)C2CCCN(Cc3nc(-c4ccccc4C)oc3C)C2)cc1OC (stereo not drawn)	i	?	11.7%	16.4µM*	6.6%
O=C1C=CC(=O)c2c(O)c(N3CCN(CCOCCO)CC3)c(Br)c(O)c21	5.17µM*	nt	3.0%	4.11µM*	?
COc1cc(/C=C/C(=O)OCC(=O)Nc2ccccc2Sc2ccc(Cl)cc2)ccc1O	i	?	20.6µM*	?	13.5%
Cc1ccc(N2CC(C(=O)NCc3nnnn3-c3ccc(C)c(C)c3)CC2=O)cc1 (stereo not drawn)	i	?	-41.4%	i	-2.4%
Cc1cc(C)cc(N(CCC(=O)O)S(=O)(=O)c2ccc3ccccc3c2)c1	i	-16.2%	8.2µM*	i	?
CN(CC(=O)Nc1cccc(F)c1)C(=O)c1ccccc1Sc1ccccc1C#N	i	15.8µM*	3.2%	i	?
Cc1nn(Cc2ccccc2)c(Cl)c1/C=N/NC(=O)CNc1cccc(C(F)(F)F)c1	i	?	?	9.2µM*	-3.0%
COc1ccc(NC(=O)[C@@H]2CC=C[C@@H]3CCN(C4CC4)C(=O)[C@@H]32)cc1	i	nt	nt	i	nt
COC(=O)c1c(C)sc(-c2c(-c3cccc(OC)c3)[nH]c3c2c(=O)[nH]c(=O)n3C)c1O	i	nt	nt	i	nt
Nc1ccc(O)cc1C(=O)OCC(=O)c1ccc(C2CCCCC2)cc1	i	?	23.1µM*	i	9.2µM*
CCN1CCN(c2cc(C)c3cc(NC(=S)N4CCOCC4)ccc3n2)CC1	i	?	?	i	16.4µM*
O=C(NCC(c1ccco1)N1CCN(c2ccc(F)cc2)CC1)c1ccc2c(c1)OCO2 (stereo not drawn)	i	?	?	i	?
Cc1ccc(SCCC(=O)Nc2ccccc2C(=O)NC2CCCCC2)cc1	i	1.8%	17.2%	i	2.5%
COc1cc(C2=CCN(C(C)=O)CC2)ccc1OC(C)=O	i	nt	-2.0%	i	-6.5%
O=C(NCCCN1CCN(Cc2ccccc2)CC1)C1CCN(c2nnc(-n3cccc3)s2)CC1	i	7.08µM*	21.8%	i	-1.7%
O=C(CN1CCN(S(=O)(=O)c2ccc(Cl)cc2)CC1)NC(=O)NC1CCCCC1	?	?	5.5%	2.31µM*	0.5%
Cc1nn(-c2ccccc2)c(C)c1NC(=O)COc1ccc(Br)cc1Cl	14.6µM*	23.1µM*	?	?	-4.7%
COc1cc(/C=C/c2ccc3ccccc3n2)cc(OC)c1OC	2.59µM*	nt	nt	?	nt
COc1ccc(C(=O)Nc2ccc(C(=O)O)cc2NC(=O)c2ccc(OC)cc2)cc1	i	?	?	i	-29.4%
Cc1cc(C)c2[nH]c(=O)c(C(c3nnnn3CC3CCCO3)N3CCC(C)CC3)cc2c1 (stereo not drawn)	i	14.5%	18.5%	4.61µM*	?
CCc1cccc2c(C(=O)CN3C(=O)N(C)C4(CCCCC4)C3=O)c[nH]c12	?	?	5.17µM*	i	-0.6%
CC(C)(C)C(=O)N1CCN(S(=O)(=O)c2ccc3c(c2)OCCCO3)CC1	14.6µM*	-10.0%	5.9%	?	-8.7%
SMILES	KB-3-1 tox	ELG1 repair inh	MCF10A rereplic	KB-V1 MDR tox	SW480 rerep
O=C(NCCc1ccc2c(c1)OCCO2)c1ccc(F)cc1	i	?	4.4%	23.1µM*	nt
Cc1ccc(N2C(=O)CSC23C(=O)Nc2ccccc23)cc1F (stereo not drawn)	i	nt	nt	i	nt
CN=C1S/C(=C\c2ccc(N3CCCC3)c(F)c2)C(=O)N1C	i	?	23.1µM*	?	13µM*
CSc1nnc(-c2ccccc2)o1	i	?	-1.3%	i	-2.7%
O=[N+]([O-])c1ccc(N=Nc2c(O)[nH]c3ccc(F)cc23)cc1	?	?	7.31µM*	?	?
C=CCNc1nnc(Cc2ccc(C(C)C)cc2)c(=O)[nH]1	14.6µM*	-20.5%	?	i	?
O=C(CCNS(=O)(=O)c1ccccc1Cl)N1CCN(c2ccccn2)CC1	?	0.5%	4.8%	16.4µM*	-1.7%
CCn1c(=O)cc(OCC(=O)NCCCN2CC(C)CC(C)C2)c2ccccc21 (stereo not drawn)	i	?	?	i	-12.8%
Cc1nc2sccn2c1P(c1c(C)nc2sccn12)c1c(C)nc2sccn12	i	2.2%	4.5%	i	-8.7%
N=c1oc2ccc(Br)cc2cc1C(=O)NCc1ccccc1	i	3.0%	-1.9%	i	0.3%
CCOCCCNC(=O)c1cc(-c2cccnc2)nc2ccc(S(=O)(=O)N3CCC(C)CC3)cc12	i	16.5%	-3.0%	i	-0.1%
CC/C(=N\NC(=O)c1c[nH]c2ccccc12)c1cccs1	i	?	-17.5%	16.4µM*	-3.3%
COc1ccccc1NC(=O)CN1C(=O)C2(SCC(=O)N2c2ccc(C)c(C)c2)c2ccccc21 (stereo not drawn)	18.4µM*	nt	nt	?	nt
Cc1ccc(S(=O)(=O)Nc2cc(C(=O)NCCN3CCCC3)ccc2N2CCCCC2)cc1	?	2.0%	14.1%	?	-0.4%
COCC(=O)N1CCCC(N(C)CCc2ccc(OC)c(OC)c2)C1 (stereo not drawn)	i	?	21.2%	i	-19.5%
COc1ccc(S(=O)(=O)N(CC(=O)Nc2ccccc2C(=O)N2CCOCC2)c2ccc(F)cc2)cc1	i	-1.3%	10.0%	16.4µM*	1.0%
CCOC(=O)c1sc(N/N=C/c2cc(Br)c(O)c(OC)c2)nc1C	i	?	?	?	17.4%
NC(=O)c1ccc(N2CCCCCC2)c([N+](=O)[O-])c1	i	6.8%	1.3%	i	-6.6%
CCOC(=O)/C=c1\s/c(=C\c2ccc3cc(OC)ccc3c2)c(=O)n1CC(=O)NCC1CCCO1 (stereo not drawn)	20.6µM*	-25.9%	11.6µM*	18.4µM*	25.4%
COc1ccc(S(=O)(=O)N2CCOCC2)cc1N=Nc1sc(N)nc1-c1ccccc1	i	-4.2%	12.7%	i	7.2%
CCOC(=O)c1c(C)n(-c2ccccc2)c2ccc(OC(=O)c3cc(OC)cc(OC)c3)cc12	i	nt	nt	i	nt
COC(=O)c1sc(N/N=C/c2ccc(C(C)C)cc2)nc1C	i	?	14.6µM*	i	?
NC(=O)c1nnn(-c2ccccc2)c1N	i	0.6%	26.7%	i	-1.6%
Clc1ccc(-c2nnc(-c3ccco3)nc2N2CCCCC2)cc1	i	-4.1%	?	18.4µM*	-2.3%
